Values without a mark were called inactive. The source made the active and inactive calls.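 How the source made its calls, unless noted: active means mean inhibition over 43.08%, the solvent-only control mean plus 3 SD; inactive means the rest.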
Key:
[1] = target: Nuclear receptor coactivator 3 (Homo sapiens) (UniProt Q9Y6Q9); assay: SRC3 coactivator transcriptional activity inhibitors, confirmation, cell-based, luminescence, quadruplicate (AID 588792); conditions: HEK293 GAL4-SRC3 luciferase reporter, at 3.6 µM, active compounds read high;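 further: 0% = DMSO treated cells and 100% = gossypol at 36 µM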
[2] = test system: transactivating tegument protein VP16 (Human herpesvirus 1), Gal4-VP16 luciferase reporter; assay: VP16 transactivation inhibitors, counter-screen for SRC3 inhibitor project, cell-based, luminescence, high throughput (AID 588794; in the data active means inhibition above about 30%); conditions: mammalian cells, VP16-driven luciferase reporter luminescence; at 3.6 µM; active compounds read high
[3] = target: Nuclear receptor coactivator 1 (Homo sapiens) (UniProt Q15788); assay: SRC1 coactivator transcriptional activity inhibitors, confirmation, cell-based, luminescence, quadruplicate (AID 588820;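 active means mean inhibition above 46.68%, the untreated control wells mean plus 3 SD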;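 further: 0% = DMSO wells and 100% = gossypol 36 µM treated wells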); conditions: HEK293 GAL4-SRC1 luciferase reporter, at 3.6 µM, active compounds read high
[4] = VP16 transactivation inhibitors, counter-screen for SRC1 inhibitor project, cell-based, luminescence, high throughput (AID 588824; in the data active means inhibition above about 25%); conditions: cell-based VP16 transactivation luciferase luminescence; at 3.6 µM; active compounds read high
[5] = test system: transactivating tegument protein VP16 (Human herpesvirus 1); assay: VP16 transactivation reporter inhibitors, counter-screen for SRC2 inhibitor project, cell-based, luminescence, single concentration (AID 652007; in the data active means inhibition above about 36%); conditions: cell-based VP16 transactivation luciferase reporter, at 8.9 µM, active compounds read high
[6] = target: Nuclear receptor coactivator 2 (Homo sapiens) (UniProt Q15596); assay: SRC2 coactivator transcriptional activity inhibitors, confirmation, cell-based, luminescence, HEK293, triplicate (AID 652008;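 active means mean inhibition above 46.5%, the solvent-only control mean plus 3 SD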;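 further: 0% = DMSO-treated cells and 100% = Gossypol at 36 µM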); conditions: HEK293 GAL4-SRC2 luciferase reporter, at 8.9 µM, active compounds read high
Chain of Nuclear receptor coactivator 2 (Homo sapiens) (Q15596 whole entry, looked up, the tested form may be a part): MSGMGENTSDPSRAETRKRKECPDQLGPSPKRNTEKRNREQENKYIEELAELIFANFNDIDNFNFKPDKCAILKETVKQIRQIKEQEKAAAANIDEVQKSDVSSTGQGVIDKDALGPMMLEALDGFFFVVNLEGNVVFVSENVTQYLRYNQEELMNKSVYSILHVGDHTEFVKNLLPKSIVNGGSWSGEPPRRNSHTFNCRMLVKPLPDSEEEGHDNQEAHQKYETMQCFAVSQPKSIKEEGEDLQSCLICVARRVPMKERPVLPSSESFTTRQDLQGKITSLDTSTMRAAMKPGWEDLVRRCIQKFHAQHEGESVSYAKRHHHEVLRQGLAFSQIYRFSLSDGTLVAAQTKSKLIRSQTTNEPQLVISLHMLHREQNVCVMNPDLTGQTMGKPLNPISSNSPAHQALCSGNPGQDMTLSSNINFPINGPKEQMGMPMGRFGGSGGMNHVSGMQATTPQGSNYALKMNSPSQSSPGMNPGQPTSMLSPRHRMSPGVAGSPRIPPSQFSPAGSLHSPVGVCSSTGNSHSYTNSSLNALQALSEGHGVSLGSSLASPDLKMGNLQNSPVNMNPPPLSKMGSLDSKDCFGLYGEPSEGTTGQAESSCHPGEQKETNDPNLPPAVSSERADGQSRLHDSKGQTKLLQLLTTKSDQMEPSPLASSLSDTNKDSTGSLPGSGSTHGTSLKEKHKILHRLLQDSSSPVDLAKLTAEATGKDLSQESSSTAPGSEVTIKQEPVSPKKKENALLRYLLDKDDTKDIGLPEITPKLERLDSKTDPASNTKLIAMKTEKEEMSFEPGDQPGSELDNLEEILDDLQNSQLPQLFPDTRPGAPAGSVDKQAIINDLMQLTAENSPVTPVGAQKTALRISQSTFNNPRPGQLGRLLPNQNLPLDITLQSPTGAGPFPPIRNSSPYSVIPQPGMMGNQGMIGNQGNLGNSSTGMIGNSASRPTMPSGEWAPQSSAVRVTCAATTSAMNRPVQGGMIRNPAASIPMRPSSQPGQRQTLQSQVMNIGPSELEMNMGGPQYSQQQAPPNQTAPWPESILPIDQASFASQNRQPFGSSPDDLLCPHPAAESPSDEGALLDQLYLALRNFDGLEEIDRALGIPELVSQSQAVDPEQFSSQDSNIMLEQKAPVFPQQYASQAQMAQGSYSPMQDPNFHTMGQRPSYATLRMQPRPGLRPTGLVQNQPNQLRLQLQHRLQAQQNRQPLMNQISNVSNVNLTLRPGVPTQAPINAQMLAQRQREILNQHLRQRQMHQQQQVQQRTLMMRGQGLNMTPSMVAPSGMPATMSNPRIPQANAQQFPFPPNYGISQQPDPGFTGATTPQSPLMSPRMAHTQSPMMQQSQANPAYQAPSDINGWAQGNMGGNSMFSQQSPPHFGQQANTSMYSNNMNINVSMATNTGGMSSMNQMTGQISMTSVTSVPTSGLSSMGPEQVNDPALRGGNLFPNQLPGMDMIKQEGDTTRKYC

Chain of Nuclear receptor coactivator 3 (Homo sapiens) (Q9Y6Q9 whole entry, looked up, the tested form may be a part): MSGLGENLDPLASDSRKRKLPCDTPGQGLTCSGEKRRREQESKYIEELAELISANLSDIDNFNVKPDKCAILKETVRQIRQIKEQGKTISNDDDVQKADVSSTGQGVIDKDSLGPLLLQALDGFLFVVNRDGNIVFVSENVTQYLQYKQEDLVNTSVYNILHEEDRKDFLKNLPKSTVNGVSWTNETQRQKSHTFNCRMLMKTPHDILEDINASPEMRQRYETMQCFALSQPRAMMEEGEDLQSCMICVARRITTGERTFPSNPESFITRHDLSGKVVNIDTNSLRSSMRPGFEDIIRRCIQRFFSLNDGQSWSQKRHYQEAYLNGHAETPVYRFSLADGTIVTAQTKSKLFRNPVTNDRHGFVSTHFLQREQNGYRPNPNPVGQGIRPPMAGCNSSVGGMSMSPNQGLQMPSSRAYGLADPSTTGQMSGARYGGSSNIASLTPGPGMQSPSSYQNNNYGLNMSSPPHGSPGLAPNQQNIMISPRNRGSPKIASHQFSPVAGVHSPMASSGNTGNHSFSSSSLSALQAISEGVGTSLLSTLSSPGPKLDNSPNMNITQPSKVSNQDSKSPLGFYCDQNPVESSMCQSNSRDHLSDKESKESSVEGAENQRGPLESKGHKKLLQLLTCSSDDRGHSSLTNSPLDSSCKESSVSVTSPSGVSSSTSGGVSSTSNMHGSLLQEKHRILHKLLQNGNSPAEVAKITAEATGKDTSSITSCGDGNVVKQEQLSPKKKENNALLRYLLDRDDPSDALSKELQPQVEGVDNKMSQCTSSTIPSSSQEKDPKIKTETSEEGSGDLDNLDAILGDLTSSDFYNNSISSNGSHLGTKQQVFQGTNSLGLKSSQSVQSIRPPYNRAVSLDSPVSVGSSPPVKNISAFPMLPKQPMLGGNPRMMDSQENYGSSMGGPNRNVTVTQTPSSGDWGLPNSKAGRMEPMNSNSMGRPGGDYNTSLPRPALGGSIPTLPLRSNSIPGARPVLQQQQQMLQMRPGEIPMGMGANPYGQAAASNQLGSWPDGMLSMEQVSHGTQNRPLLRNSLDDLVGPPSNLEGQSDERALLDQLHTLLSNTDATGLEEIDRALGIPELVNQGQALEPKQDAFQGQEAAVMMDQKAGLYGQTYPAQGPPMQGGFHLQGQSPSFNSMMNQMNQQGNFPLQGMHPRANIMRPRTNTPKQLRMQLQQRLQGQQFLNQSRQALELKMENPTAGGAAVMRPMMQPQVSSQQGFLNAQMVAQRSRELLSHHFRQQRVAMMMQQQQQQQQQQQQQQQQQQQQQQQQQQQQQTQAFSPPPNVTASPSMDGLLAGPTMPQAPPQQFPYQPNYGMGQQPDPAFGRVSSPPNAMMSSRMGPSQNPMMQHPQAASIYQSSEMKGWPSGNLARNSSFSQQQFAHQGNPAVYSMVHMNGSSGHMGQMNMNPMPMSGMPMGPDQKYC
Chain of Nuclear receptor coactivator 1 (Homo sapiens) (Q15788 whole entry, looked up, the tested form may be a part): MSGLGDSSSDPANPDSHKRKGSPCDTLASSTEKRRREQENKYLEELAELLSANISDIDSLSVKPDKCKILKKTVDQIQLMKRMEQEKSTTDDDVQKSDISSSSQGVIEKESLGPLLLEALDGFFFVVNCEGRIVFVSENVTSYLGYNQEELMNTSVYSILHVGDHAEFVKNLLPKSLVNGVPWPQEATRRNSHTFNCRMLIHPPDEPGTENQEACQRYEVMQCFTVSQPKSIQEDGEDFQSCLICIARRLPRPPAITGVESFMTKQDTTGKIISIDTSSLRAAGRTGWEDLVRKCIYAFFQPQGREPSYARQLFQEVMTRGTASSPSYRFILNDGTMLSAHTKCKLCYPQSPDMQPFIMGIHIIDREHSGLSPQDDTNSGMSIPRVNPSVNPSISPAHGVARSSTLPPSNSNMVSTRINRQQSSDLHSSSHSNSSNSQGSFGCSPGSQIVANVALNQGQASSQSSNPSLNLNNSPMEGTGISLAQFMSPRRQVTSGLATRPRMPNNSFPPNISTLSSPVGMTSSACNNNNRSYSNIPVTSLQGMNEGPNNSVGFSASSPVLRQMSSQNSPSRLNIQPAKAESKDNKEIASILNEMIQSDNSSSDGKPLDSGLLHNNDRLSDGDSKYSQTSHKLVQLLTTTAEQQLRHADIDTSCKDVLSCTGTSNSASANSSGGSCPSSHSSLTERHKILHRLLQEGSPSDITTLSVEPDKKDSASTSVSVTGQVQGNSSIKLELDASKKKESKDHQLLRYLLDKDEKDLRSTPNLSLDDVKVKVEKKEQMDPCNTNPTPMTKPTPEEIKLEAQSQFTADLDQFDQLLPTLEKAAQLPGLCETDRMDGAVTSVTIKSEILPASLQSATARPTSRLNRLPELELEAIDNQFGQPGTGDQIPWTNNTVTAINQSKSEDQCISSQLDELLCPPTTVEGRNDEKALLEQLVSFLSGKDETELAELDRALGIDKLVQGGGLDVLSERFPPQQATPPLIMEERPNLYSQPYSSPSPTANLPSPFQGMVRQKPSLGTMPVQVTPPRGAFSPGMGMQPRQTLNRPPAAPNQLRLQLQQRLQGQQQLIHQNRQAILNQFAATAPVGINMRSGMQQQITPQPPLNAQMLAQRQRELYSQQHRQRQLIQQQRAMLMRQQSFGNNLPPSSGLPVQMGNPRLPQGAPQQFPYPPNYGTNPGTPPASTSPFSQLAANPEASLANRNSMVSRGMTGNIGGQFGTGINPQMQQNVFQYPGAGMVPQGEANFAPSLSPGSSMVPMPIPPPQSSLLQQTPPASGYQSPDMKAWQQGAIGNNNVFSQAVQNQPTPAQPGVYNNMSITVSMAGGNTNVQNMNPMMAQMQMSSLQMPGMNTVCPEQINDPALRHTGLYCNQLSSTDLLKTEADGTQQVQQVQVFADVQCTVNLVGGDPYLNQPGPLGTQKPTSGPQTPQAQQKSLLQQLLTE

| Structure (SMILES) | inhibition [1] | inhibition [2] | inhibition [3] | inhibition [4] | inhibition [5] | inhibition [6] |
| --- | --- | --- | --- | --- | --- | --- |
| Cc1ccc(/C=C2\SC(=S)N(CCCC(=O)NC3CCCC3)C2=O)cc1 | 55.2% (active) | 14.5% | 41.5% | 14.4% | 79.5% (active) | 89.4% (active) |
| O=C(N/N=C/c1cc([N+](=O)[O-])ccc1O)NC12CC3CC(CC(C3)C1)C2 | 19% | 15.1% | -3.01% | 10.3% | -0.05% | 42.3% |
| Cc1cccc(Nc2ncnc3ccc(Br)cc23)c1 | 38.9% | 32.6% (active) | 32.8% | 25.8% (active) | 0.23% | 29.7% |
| Cc1noc(/C=C/c2ccccn2)c1[N+](=O)[O-] | 54.6% (active) | 47.8% (active) | 48.4% (active) | 37% (active) | 25.9% | 29.3% |
| CCN(c1ccc(OC)cc1)c1ncnc2nc[nH]c12 | 66.8% (active) | 45.6% (active) | 67.2% (active) | 48.6% (active) | -3.42% | 45.7% |
| CCn1c(Oc2ccccc2C)nc2c1c(=O)n(C)c(=O)n2C | 51.9% (active) | 34.7% (active) | 51.5% (active) | 30.6% (active) | 14.5% | 40.9% |
| CC(=O)/C(N=Nc1ccc2c(c1)OCCO2)=C(\C)O | 45.3% (active) | -50.6% | 22.6% | -66.6% | -9.49% | 65.4% (active) |
| O=C1CCCCC1Sc1nnc(-c2ccc3c(c2)OCO3)o1 (stereo not given) | -5.91% | -22.1% | -129% | -49.6% | 34% | 53.1% (active) |
| CC(=O)c1cccc(-c2csc3ncnc(Sc4nnnn4C)c23)c1 | 33% | 20.4% | 6.55% | 30.8% (active) | 24% | 15.9% |
| O=[N+]([O-])c1ccc2ncnc(N3CCN(Cc4ccc5c(c4)OCO5)CC3)c2c1 | 74.2% (active) | 53.2% (active) | 64.4% (active) | 64.9% (active) | 8.73% | 54.2% (active) |
| C=C1C(=O)[C@@]23[C@H](O)C[C@@H]4C(C)(C)CC[C@H](O)[C@@]4(C)[C@@H]2CC[C@@H]1[C@H]3O | 28.5% | 49.6% (active) | -18% | 46.2% (active) | 33.9% | 66.4% (active) |
| COCCn1c(C)cc(C2=NNC(=NC3CC3)SC2)c1C | 91.2% (active) | 87.2% (active) | 85.7% (active) | 86.1% (active) | 90.8% (active) | 96.7% (active) |
| NC(=O)c1sc2nc3c(c(-c4cccs4)c2c1N)CCCCC3 | 83.3% (active) | 58.4% (active) | 77.6% (active) | 65% (active) | 7.38% | 60.3% (active) |
| Cc1ccc(/C=C2\SC(=S)N(CCCC(=O)NNC(=O)c3ccccc3O)C2=O)cc1 | 73.3% (active) | 53.6% (active) | 74.7% (active) | 58.3% (active) | 92.8% (active) | 95.4% (active) |
| CS(=O)(=O)Nc1ccc(-c2cnc3cccnn23)cc1 | 67.9% (active) | 41.6% (active) | 57.5% (active) | 51.7% (active) | -12.1% | 45.8% |
| Nc1ncccc1C(=O)OCC(=O)N1CCN(S(=O)(=O)c2ccc(Cl)cc2)CC1 | 32.3% | 22.3% | 23.2% | 20.6% | -4.99% | 25.8% |
| Brc1cccc(CSc2nnc(-c3ccncc3)o2)c1 | 45.8% (active) | 35.2% (active) | 44.4% | 26.9% (active) | 0.08% | 27.6% |
| Cc1cc(NC(c2ccc(Cl)cc2)c2ccc3cccnc3c2O)no1 (stereo not given) | 54% (active) | 42% (active) | 28.2% | 58.8% (active) | -9.15% | 17.6% |

| Structure (SMILES) | inhibition [1] | inhibition [2] | inhibition [3] | inhibition [4] | inhibition [5] | inhibition [6] |
| --- | --- | --- | --- | --- | --- | --- |
| COc1ccc(Cc2nnc(N/N=C/c3ccccc3O)[nH]c2=O)cc1OC | 84.5% (active) | 77% (active) | 76.7% (active) | 82.6% (active) | 21.2% | 38.8% |
| S=c1[nH]nc(C2CCCCC2)n1/N=C/c1ccncc1 | 75.2% (active) | 60.4% (active) | 64.6% (active) | 60.1% (active) | 10.3% | 51.4% (active) |
| O=C(NC1CCCCC1)C(c1cccnc1)N(C(=O)CCl)c1cccc(Cl)c1 (stereo not given) | 61.6% (active) | 26.8% | 33.4% | 17.5% | 39.6% (active) | 56.3% (active) |
| C=CCOc1ccc(/C=C2\SC(=S)N(CCC(=O)O)C2=O)cc1 | 32.8% | -27% | 35.5% | -38.4% | -24.5% | 91.5% (active) |
| CCCCCN1C=CC(=C2C(=O)c3ccccc3C2=O)C=C1 | 44.2% (active) | 31.3% (active) | -55.8% | 15.5% | 55.1% (active) | 77.3% (active) |
| O=C(Nc1cccc(C(F)(F)F)c1)Nc1nnc([C@@H]2C[C@H](O)[C@@H](CO)O2)s1 | 49% (active) | 21.6% | 29.3% | 20.7% | 1.58% | 29.1% |
| c1cc2[nH]snc2c2nc(C3CC3)nc12 | 63.9% (active) | 18.3% | 53.3% (active) | 23.3% | -12.6% | 19% |
| Cc1nc2c(-c3ccc(Cl)cc3)cnn2c(N)c1-c1ccc(F)cc1 | 38% | 24.5% | -12% | -6.2% | 2.27% | 53.7% (active) |
| COc1ccc2ncn(-c3ccccc3)c2c1 | 49.2% (active) | 32.7% (active) | 46.1% | 23.7% | -12.1% | 38.2% |
| Cn1nc(C(F)(F)F)c(C#N)c1N1CCN(c2ccccc2)CC1 | 56.3% (active) | 31.5% (active) | 35.6% | 19.3% | 4.83% | 27.6% |
| Cc1ccc(C(=O)Nc2cnc3ccccc3c2)cc1 | 44.4% (active) | 9.25% | -70.2% | 23.4% | 50.7% (active) | 84.9% (active) |
| COc1ccc(C(=O)C(CN2CCOCC2)c2ccccc2)cc1 (stereo not given) | 1.7% | 20.9% | 0.8% | 20.6% | 6.4% | 35% |
| COc1ccc(-c2cc3nc(C)n(N)c(=O)c3s2)cc1 | 57.6% (active) | 41.7% (active) | 19.4% | 39.4% (active) | 72% (active) | 83.8% (active) |
| CCCCN1C=CC(=C2C(=O)c3ccccc3C2=O)C=C1 | 41.5% | 23.1% | -41.3% | 14.1% | 51% (active) | 73.1% (active) |
| O=C(CCl)N(C1CCCC1)C1CCS(=O)(=O)C1 (stereo not given) | 71.6% (active) | 42.4% (active) | 58.3% (active) | 38.2% (active) | 30.6% | 63.6% (active) |
| Cc1cc(C(=O)COC(=O)c2cccnc2Cl)c(C)n1CC1CCCO1 (stereo not given) | 19.6% | 27.6% | -18.2% | -20.1% | 6.65% | 56.6% (active) |
| COc1ccc2[nH]c(=O)c3c(c2c1)OC(C)(C)C=C3 | 77.6% (active) | 41.7% (active) | 69.9% (active) | 44% (active) | 9.64% | 51.3% (active) |
